For the experiment, the system named is Plasmodium falciparum. Nature of the experiment: GSK_TCMDC: Inhibition of Plasmodium falciparum 3D7 in whole red blood cells, using parasite LDH activity as an index of growth. Test compounds present at 2uM. In kind it is functional.
Usually Inhibition stands for the drop in the measured response relative to a control, in per cent. Low values mean a response near the control, high ones a response far below the control. As for `CC(C)c1ccc(CN2CCC(NC(=O)c3ccc(-c4cccc(F)c4)s3)CC2)cc1.O=C(O)C(F)(F)F`, the Inhibition is on record as 83%. With `C[C@@H](CC1CCCCC1)OC(=O)N[C@H]1CCN(C#N)C1` the figure was 95%; with `Cc1ccc2[nH]c(C)cc(=NN=Cc3ccccc3Cl)c2c1`, 100%.

`COc1ccc(-c2ccc(NC(=O)c3ccc(Cl)cc3)cc2)cc1CN1CCN(C)CC1.O=C(O)C(F)(F)F` gave an Inhibition of 86%. As for `O=C(NCC1CCC(CNCCCc2ccccc2)CC1)Nc1ccc(Cl)c(Cl)c1` (stereo not given), the figure is 99%; as for `O=C(Nc1ccc2c(c1)CCN2C1CCN(Cc2ccc(C(F)(F)F)cc2F)C1)c1ccco1` (stereo not given), 91%; as for `O=C(Nc1ccc(Cn2nc(Cl)c(N3CCCNCC3)cc2=O)cc1)c1ccc(-c2ccccc2)cc1.O=C(O)C(F)(F)F`, 87%.

Regarding `CCS(=O)(=O)c1ccc(OC)c(Nc2nccc(-c3c(-c4cccc(NC(=O)c5c(F)cccc5F)c4)nn4ncccc34)n2)c1`, the Inhibition is given as 87%.

In the case of `COc1ccc(Cl)cc1NC(=O)C(C)Nc1ccc(-c2ccccc2)cc1` (stereo not given), the Inhibition stood at 91%. The compound `CN1CCN(CC2(Nc3nccc(NCCc4cn(C)c5ccccc45)n3)CCCCC2)CC1` registered an Inhibition of 91%. In the case of `Cc1cc2c(cc1C(F)(F)F)N(C(=O)Nc1cc(OCCN(C(C)C)C(C)C)cc(C(F)(F)F)c1)CC2.Cl`, the Inhibition was determined as 100%. As for `CC(C)(C)NCc1cc(Nc2ccnc3cc(Cl)ccc23)ccc1F`, the figure is 100%. For `Cc1ccc(-c2nc3cc(NC(=O)c4ccc([N+](=O)[O-])o4)ccc3o2)cc1Cl`, the Inhibition is reported as 100%. As for `Cc1cccc2nc(-c3cccc(-c4ccc(NC(=O)CN5CCOCC5)cc4)c3)[nH]c12`, the figure is 94%; as for `CC(=O)c1ccc2c(c1)C(NC(=O)c1cccc(Cl)c1Cl)C(CO)C(C)(C)O2` (stereo not given), 99%; as for `Br.CC1(C)NC(N)=NC(=N)N1OCCc1cccc2ccccc12`, 95%.

In turn, `COc1ccccc1CNC(=O)CCn1c(=O)[nH]c2ccsc2c1=O` displayed an Inhibition of 85%. With `O=C(Nc1cccnc1)c1cc(-c2cccnc2)nc2ccc(Br)cc12` the figure was 99%; with `COc1ccc(Nc2ncc3c(-c4cccc(NC(=O)Cc5cccc(O)c5)c4)c[nH]c3n2)cc1OC`, 100%; with `COc1ccc(CNCCc2cccs2)cc1-c1ccc(S(=O)(=O)NCCN2CCCC2)s1.O=C(O)C(F)(F)F`, 99%. With `Cc1cccc(CNc2nc(C)cc(N[C@@H](CC(C)C)C(=O)NCCOc3ccccc3)n2)c1.O=C(O)C(F)(F)F`, the Inhibition came out at 93%. Compound `Cc1ccc2[nH]c(-c3ccccc3)cc(=NN=Cc3cccnc3)c2c1` returned an Inhibition of 99%. With `O=C(NC1CCCCC1)C1CCCN(C(=O)c2ccc(O)c(-c3ccc(Cl)c(Cl)c3)c2)C1` (stereo not given) the figure was 89%; with `O=C(O)C(F)(F)F.O=[N+]([O-])c1cccc(CNC2CCN(Cc3ccc(Cl)c(Cl)c3)CC2)c1`, 100%. With `COc1cc2c(cc1C(F)(F)F)N(C(=O)Nc1cc(OC(F)(F)F)cc(-c3cccnc3)c1)CC2`, the Inhibition turned out to be 100%.

Compound `Cc1cccc(-c2ccc(NC(=O)Nc3ccc4nccc(N5CCN(C)CC5)c4c3)cc2C)n1.Cl` displayed an Inhibition of 100%.

Take `Cc1cc(-c2ccc(NC(=O)N3CCc4cc(Br)c(N5CCN(C)CC5)cc43)cc2)cc(C)n1`: the Inhibition worked out at 92%.

Regarding `CCOc1cc(C=NNc2nc(C)cc(-n3nc(C)cc3C)n2)ccc1O`, the Inhibition came out at 93%.

As to `CC(C)c1cccc(C(NC(=O)[C@H]2Cc3ccccc3CN2C(=O)c2cccc(N3CCOCC3)c2)C2CCCC2)c1` (stereo not given in full), the Inhibition is on record as 94%. With `Cc1cccc2nc(-c3cccc(-c4cccc(NC(=O)c5cn(C)c(=O)n5C)c4)c3)[nH]c12` the figure was 99%. As for `CN(C)CCOc1cc(NC(=O)Nc2ccc(Cl)cc2C(F)(F)F)ccc1I`, the figure is 96%; as for `CC(C)CNCc1cccc(-c2cccc(CN(CCCN3CCN(C)CC3)C(=O)/C=C/c3ccccc3)c2)c1.O=C(O)C(F)(F)F`, 90%; as for `O=C(O)C(F)(F)F.O=S(=O)(/C=C/c1ccccc1)N(Cc1ccc(-c2ccc(CNCCOc3ccccc3)cc2)cc1)CC1CCCCN1` (stereo not given), 99%.

`CCNc1cc(C)nc(Nc2ccc(NC(=O)c3ccco3)cc2)n1`: the Inhibition was determined as 95%.

Take `CC(C)(C)c1ccc(-c2cc(C(=O)N[C@@H](CO)C(=O)O)on2)cc1.CC(C)(C)c1ccc(-c2nocc2C(=O)N[C@@H](CO)C(=O)O)cc1`: the Inhibition was found to be 87%.

Compound `COc1cccc(CNC(=O)c2cccc(-c3cccc(CN4CCC(N5CCCC5)CC4)c3)n2)c1.O=C(O)C(F)(F)F` registered an Inhibition of 100%. In turn, `Fc1ccc2[nH]c(-c3cccc(-c4cccc(CN5CCN(c6cnccn6)CC5)c4)c3)nc2c1.O=C(O)C(F)(F)F` showed an Inhibition of 93%. As for `CC(=O)Nc1cc(C(=O)Nc2cccc(-c3cccc(-c4nc5cccc(C)c5[nH]4)c3)c2)ccc1C`, the figure is 100%. Regarding `Cl.O=C(Nc1ccc(C(=O)OCC2CCCN3CCCCC23)cc1)c1ccc(Cl)c(Cl)c1` (stereo not given), the Inhibition was found to be 99%. As for `CS(=O)(=O)N1CC2(CCN(CCC(NC(=O)NCc3ccccc3Cl)c3ccc(Cl)c(Cl)c3)CC2)c2ccccc21` (stereo not given), the figure is 85%.

For the origin of these results see ChEMBL document CHEMBL1157539, “Thousands of chemical starting points for antimalarial lead identification” (Nature, 2010).
